Test results reported in ChEMBL document CHEMBL1961873, “Compounds: GSK PKIS; Assays: Nanosyn kinase panel” (2012).

How the values were obtained:
[1] = biological target: High affinity nerve growth factor receptor (Homo sapiens) (UniProt P04629); conditions: at 1 µM;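 note: each value is the mean percent inhibition of TRKA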
[2] = biological target: BDNF/NT-3 growth factors receptor (Homo sapiens) (UniProt Q16620); conditions: at 0.1 µM
[3] = biological target: BDNF/NT-3 growth factors receptor (Homo sapiens) (UniProt Q16620); conditions: at 1 µM
[4] = biological target: NT-3 growth factor receptor (Homo sapiens) (UniProt Q16288); conditions: at 0.1 µM
[5] = biological target: NT-3 growth factor receptor (Homo sapiens) (UniProt Q16288); conditions: at 1 µM
[6] = biological target: T1, Tyrosine-protein kinase TXK (Homo sapiens) (UniProt P42681); conditions: at 0.1 µM
T1 sequence (whole entry): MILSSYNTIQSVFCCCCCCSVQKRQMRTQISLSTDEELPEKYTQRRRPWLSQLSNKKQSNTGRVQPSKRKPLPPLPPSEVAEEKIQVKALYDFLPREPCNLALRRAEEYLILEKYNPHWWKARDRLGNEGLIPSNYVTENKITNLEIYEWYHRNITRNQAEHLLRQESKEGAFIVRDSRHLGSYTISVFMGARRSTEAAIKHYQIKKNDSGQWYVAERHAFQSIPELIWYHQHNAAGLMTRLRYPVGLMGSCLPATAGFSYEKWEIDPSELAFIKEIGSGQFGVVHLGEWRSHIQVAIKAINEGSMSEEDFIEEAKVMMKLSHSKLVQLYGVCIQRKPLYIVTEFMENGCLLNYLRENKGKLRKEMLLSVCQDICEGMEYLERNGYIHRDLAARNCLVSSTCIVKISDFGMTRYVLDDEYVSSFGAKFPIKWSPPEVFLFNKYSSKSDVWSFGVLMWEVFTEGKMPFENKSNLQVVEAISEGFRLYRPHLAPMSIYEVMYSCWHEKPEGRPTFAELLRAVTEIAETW

[7] = biological target: T1, Tyrosine-protein kinase TXK (Homo sapiens); conditions: at 1 µM
[8] = biological target: Non-receptor tyrosine-protein kinase TYK2 (Homo sapiens) (UniProt P29597); conditions: at 0.1 µM;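 note: each value is a mean of the inhibition readings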
[9] = biological target: T2, Dual specificity protein kinase TTK (Homo sapiens) (UniProt P33981); conditions: at 1 µM;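 note: reported figures are mean TTK inhibition at 1 µM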
T2 sequence (whole entry): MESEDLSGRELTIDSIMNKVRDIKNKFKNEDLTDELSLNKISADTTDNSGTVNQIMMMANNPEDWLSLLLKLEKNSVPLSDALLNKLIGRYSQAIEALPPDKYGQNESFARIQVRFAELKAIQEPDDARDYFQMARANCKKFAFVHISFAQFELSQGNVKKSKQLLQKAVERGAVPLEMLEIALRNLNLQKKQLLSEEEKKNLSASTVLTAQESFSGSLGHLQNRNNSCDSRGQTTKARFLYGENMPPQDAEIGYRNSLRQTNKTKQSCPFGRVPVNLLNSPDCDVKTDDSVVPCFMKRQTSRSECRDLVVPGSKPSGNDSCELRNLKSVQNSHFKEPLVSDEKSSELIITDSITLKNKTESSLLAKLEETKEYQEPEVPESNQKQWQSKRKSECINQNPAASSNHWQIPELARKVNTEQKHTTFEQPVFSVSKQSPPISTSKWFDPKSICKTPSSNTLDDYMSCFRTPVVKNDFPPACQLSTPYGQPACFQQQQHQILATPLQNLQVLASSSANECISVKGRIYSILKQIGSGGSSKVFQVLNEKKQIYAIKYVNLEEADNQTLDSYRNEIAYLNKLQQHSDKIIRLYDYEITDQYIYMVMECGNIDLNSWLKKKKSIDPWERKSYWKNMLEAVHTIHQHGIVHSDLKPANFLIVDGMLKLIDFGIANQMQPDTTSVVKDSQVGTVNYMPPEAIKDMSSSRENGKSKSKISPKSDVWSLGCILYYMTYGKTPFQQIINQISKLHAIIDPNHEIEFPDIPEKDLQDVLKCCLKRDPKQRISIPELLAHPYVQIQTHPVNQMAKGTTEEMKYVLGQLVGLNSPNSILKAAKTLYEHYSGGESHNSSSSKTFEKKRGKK

[10] = biological target: T3, Aurora kinase A (Homo sapiens) (UniProt O14965); conditions: at 0.1 µM;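 note: each reported value is a mean percent inhibition of Aurora-A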
T3 sequence (whole entry): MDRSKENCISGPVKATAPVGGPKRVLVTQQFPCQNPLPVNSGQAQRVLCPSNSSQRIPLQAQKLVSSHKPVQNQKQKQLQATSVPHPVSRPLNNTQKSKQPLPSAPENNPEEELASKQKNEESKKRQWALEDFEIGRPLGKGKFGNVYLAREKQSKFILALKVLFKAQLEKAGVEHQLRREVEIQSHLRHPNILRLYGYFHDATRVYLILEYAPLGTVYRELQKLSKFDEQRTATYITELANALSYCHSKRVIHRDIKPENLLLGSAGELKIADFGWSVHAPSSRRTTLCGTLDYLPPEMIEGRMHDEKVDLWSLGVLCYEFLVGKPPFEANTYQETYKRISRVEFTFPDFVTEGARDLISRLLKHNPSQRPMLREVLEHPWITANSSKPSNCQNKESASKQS

Sequence of NT-3 growth factor receptor (Homo sapiens) (Q16288 32-839 limits assumed): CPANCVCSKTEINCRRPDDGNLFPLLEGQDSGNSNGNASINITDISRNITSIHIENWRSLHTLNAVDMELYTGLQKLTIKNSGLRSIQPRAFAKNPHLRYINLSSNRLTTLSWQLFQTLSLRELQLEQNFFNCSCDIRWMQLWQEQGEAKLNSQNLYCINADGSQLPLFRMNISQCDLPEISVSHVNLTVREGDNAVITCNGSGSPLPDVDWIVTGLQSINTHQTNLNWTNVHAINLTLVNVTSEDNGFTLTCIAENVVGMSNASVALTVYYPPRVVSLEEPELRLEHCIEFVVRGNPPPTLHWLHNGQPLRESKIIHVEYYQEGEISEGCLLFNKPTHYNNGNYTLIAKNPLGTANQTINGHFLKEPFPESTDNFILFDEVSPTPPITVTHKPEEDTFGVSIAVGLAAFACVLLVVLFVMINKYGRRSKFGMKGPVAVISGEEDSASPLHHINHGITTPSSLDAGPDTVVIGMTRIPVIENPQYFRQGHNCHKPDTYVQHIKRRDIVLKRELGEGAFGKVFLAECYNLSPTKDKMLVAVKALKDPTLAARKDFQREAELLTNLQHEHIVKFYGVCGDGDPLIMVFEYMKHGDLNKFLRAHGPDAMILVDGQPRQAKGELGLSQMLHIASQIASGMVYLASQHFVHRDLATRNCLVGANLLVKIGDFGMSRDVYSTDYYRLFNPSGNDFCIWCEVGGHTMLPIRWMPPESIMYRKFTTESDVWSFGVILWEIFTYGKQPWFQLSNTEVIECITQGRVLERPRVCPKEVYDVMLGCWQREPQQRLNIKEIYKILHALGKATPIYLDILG
Sequence of Non-receptor tyrosine-protein kinase TYK2 (Homo sapiens) (P29597 whole entry): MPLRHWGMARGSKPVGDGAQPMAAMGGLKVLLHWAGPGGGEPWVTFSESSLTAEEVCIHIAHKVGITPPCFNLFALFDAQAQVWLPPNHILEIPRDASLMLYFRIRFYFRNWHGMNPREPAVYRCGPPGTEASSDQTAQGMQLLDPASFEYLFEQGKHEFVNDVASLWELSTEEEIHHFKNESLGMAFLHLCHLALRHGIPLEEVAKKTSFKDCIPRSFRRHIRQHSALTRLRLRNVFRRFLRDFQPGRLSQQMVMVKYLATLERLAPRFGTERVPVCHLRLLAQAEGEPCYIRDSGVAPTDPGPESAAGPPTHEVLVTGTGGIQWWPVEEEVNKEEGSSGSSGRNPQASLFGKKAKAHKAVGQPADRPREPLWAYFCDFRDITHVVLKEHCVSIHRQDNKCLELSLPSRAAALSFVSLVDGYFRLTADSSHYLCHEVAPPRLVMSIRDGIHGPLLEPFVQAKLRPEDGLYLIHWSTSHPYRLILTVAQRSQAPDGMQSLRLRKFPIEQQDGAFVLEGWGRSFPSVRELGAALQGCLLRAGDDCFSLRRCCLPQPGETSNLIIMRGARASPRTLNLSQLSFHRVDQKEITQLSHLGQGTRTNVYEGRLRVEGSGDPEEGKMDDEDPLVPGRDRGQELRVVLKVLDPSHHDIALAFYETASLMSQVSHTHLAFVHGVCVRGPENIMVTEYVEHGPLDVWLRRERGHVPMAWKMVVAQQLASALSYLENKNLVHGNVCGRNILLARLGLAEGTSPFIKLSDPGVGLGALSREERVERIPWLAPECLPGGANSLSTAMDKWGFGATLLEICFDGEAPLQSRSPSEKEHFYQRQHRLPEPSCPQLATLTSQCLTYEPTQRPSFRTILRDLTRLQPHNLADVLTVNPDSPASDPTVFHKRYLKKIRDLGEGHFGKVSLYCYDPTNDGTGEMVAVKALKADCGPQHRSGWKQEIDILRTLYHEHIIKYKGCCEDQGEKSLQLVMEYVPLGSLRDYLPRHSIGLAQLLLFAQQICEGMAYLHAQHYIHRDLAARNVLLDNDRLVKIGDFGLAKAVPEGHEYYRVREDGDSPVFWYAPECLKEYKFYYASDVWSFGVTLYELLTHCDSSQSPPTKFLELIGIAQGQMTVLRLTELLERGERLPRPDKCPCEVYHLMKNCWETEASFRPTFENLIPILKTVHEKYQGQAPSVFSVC
Sequence of High affinity nerve growth factor receptor (Homo sapiens) (P04629 33-796 limits assumed): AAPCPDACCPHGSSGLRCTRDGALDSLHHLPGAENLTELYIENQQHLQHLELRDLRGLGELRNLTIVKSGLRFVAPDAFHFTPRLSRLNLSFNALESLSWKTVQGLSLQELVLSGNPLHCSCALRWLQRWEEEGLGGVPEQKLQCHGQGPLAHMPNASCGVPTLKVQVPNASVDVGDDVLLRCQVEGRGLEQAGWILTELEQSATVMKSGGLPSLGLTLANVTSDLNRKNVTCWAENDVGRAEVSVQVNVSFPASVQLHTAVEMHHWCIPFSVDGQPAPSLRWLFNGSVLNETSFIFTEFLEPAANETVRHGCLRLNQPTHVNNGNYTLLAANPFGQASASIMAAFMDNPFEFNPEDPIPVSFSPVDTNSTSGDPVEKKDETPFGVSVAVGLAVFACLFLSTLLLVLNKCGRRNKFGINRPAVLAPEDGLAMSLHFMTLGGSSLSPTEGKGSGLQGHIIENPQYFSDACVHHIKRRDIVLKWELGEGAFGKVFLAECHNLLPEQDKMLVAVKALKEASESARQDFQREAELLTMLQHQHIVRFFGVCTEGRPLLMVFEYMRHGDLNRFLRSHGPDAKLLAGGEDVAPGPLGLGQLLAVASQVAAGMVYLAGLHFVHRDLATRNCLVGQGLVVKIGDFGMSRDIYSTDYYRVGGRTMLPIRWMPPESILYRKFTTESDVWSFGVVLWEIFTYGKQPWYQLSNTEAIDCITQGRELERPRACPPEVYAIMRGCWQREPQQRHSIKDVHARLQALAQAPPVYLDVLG
Sequence of BDNF/NT-3 growth factors receptor (Homo sapiens) (Q16620 32-822 limits assumed): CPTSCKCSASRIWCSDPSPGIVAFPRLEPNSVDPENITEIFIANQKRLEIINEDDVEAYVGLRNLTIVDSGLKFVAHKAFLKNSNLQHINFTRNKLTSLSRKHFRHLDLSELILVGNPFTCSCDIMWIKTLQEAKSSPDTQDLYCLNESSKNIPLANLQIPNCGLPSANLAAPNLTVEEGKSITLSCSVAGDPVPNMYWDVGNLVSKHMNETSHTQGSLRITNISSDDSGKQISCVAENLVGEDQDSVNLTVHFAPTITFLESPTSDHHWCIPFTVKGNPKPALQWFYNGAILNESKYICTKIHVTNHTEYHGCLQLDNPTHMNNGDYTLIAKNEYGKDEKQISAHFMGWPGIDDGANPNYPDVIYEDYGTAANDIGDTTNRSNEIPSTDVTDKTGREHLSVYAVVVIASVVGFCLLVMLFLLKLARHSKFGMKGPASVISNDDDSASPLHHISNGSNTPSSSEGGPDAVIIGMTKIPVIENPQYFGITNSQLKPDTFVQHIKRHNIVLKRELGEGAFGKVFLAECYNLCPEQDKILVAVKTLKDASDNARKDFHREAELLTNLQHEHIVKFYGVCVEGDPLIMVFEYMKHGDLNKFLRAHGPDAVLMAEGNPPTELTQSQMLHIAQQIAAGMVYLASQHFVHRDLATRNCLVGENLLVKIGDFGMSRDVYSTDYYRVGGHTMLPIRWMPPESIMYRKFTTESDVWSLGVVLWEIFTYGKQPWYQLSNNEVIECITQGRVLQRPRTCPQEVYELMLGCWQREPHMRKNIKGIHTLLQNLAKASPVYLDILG

Row | SMILES | inhibition [1] [%] | inhibition [2] [%] | inhibition [3] [%] | inhibition [4] [%] | inhibition [5] [%] | inhibition [6] [%] | inhibition [7] [%] | inhibition [8] [%] | inhibition [9] [%] | inhibition [10] [%]
1 | COc1cccc(-n2ncc3c(N/N=C/c4ccncc4)ncnc32)c1 | 12.8 | 7.74 | 37.6 | 8.44 | 36.9 | 4.8 | 18.6 | -2.74 | 18.5 | 12.1
2 | Nc1nonc1-c1nc2cnccc2n1C1CCCCC1 | -1.13 | -1.42 | -0.84 | -0.5 | 0.67 | -1.24 | -0.03 | 4.5 | 4.51 | -0.63
3 | NC(=O)c1sc(-n2cnc3cc(C(F)(F)F)ccc32)cc1OCc1ccccc1Br | -0.05 | 3 | 1.49 | 1.41 | 2.25 | 1.4 | 3.45 | 0.53 | 3.54 | 1.18
4 | COc1cc2c(cc1Nc1nc(Nc3ccsc3C(N)=O)c3cc[nH]c3n1)N(C(=O)CN(C)C)CCC2 |  | -0.6 | 3.59 | -1.52 | 3.92 | -2.39 | -1.59 | -8.98 | 36.4 | 2.03
5 | COc1cccc(COc2cc(-n3cnc4ccccc43)sc2C(N)=O)c1 | -7.54 | -0.03 | -0.8 | -2.79 | -1.55 | -1.73 | 2.43 | -1.93 | 4.76 | 2.16
6 | CCn1c(-c2nonc2N)nc2c(C#CC(C)(C)O)nc(O[C@@H](CN)c3ccccc3)cc21 | 0.16 | -1.86 | 1.16 | -1.62 | 0.7 | 2.06 | 2.31 | 2.96 | 8.72 | 0.22
7 | NS(=O)(=O)c1ccc(N/C=C2\C(=O)Nc3ccc4ncsc4c32)cc1 | 51.3 | 19.1 | 65.9 | 21.6 | 66.9 | -0.44 | 10.8 | 1.37 | 62.4 | 30
8 | NS(=O)(=O)c1ccc(-c2ccc3c(NC(=O)C4CC4)n[nH]c3c2)cc1 | 0.03 | 0.8 | 5.39 | 2.06 | 9.04 | 3.28 | 4.88 | -5.6 | 7.86 | 3.44
9 | COc1cc(C=NNc2ncnc3c2cnn3Cc2ccccc2)ccc1O | 2.96 | 0.74 | 23.4 | 0.17 | 14 | 1.55 | 19.6 | 3.47 | 3.09 | 2.88
10 | CCn1c(-c2nonc2N)nc2c(C#CC(C)(C)O)ncc(OC[C@@H]3CCCN3)c21 | -3.52 | -0.66 | 0.79 | 1.15 | -0.37 | -0.98 | 1.67 | -0.97 | 4.1 | 3.07
11 | CCn1c(-c2nonc2N)nc2c(C#CCN)ncc(OCCCN)c21 | -4.23 | -0.67 | -1.3 | 0.15 | 2.14 | -1.46 | -3.71 | 5.99 | -3.71 | -1.21
12 | Cc1cc(-c2ccco2)cc(C)c1/C=C/c1cncc(-c2nn[nH]n2)c1 | -4.92 | -0.9 | 4.36 | -0.6 | 5.53 | -0.29 | 4.01 | 0.06 | 4.48 | 3.01
13 | CCn1c(-c2nonc2N)nc2c(C#CC(C)(C)O)ncc(OCC3CCNCC3)c21 | 2.62 | 3.08 | 1.98 | 3.15 | 3.69 | -1.16 | -1.53 | -1.24 | 11.4 | -1.94
14 | Fc1ccc(-c2ncn(C3CCNCC3)c2-c2ccnc(Oc3ccccc3)n2)cc1 | 1.69 | 1.68 | 2.74 | 1.74 | 1.25 | -5.33 | -2.78 | -1.8 | 6.14 | -3.42
